Measurements reported in PubChem BioAssay AID1159580 (chemical genetic matrix, 2015).
Hit rate of the full screen: of about 5,500 compounds, about 2,000 (36%) were called active. Inconclusive results (about 18%) are left out. Rule as the data show it: active = normalized growth mostly below about 0.91 (no sharp cut-off); inconclusive = no clear call, values can overlap the other calls; inactive = mostly above about 0.92. The list shows a part of the results.

Assay: chemical genetic growth profiling, strain panel (AID 1159580);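 also: tested at 20 µM; growth read once vehicle control cultures reached saturation at 30 °C; 1 = growth at the plate median or of vehicle wells; lower values mean less growth of the strain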
Conditions: growth OD

Measured: normalized growth

Nc1ccc(S(=O)(=O)NC(=O)c2ccccc2)cc1
inactive: S. cerevisiae deletion strains, locus YJR066W, strain TOR1, stronger effect = lower value 0.932 | S. cerevisiae deletion strains, locus YJR075W, strain HOC1, stronger effect = lower value 1.02 | S. cerevisiae deletion strains, locus YKL009W, strain mrt4, stronger effect = lower value 1.02 | S. cerevisiae deletion strains, locus YKL068W, stronger effect = lower value 1.01 | S. cerevisiae deletion strains, locus YKL085W, strain MDH1 (second series), stronger effect = lower value 1 | S. cerevisiae deletion strains, locus YKL085W, strain MDH1, stronger effect = lower value 1 | S. cerevisiae deletion strains, locus YKL160W, strain elf1, stronger effect = lower value 1.01 | S. cerevisiae deletion strains, locus YKL190W, strain CNB1, stronger effect = lower value 1.01 | S. cerevisiae deletion strains, locus YKR001C, strain vps1, stronger effect = lower value 1.03 | S. cerevisiae deletion strains, locus YKR026C, strain gcn3, stronger effect = lower value 0.969 | S. cerevisiae deletion strains, locus YKR091W, strain srl3, stronger effect = lower value 0.978 | S. cerevisiae deletion strains, locus YLL001W, strain dnm1, stronger effect = lower value 0.995 | S. cerevisiae deletion strains, locus YLL026W, stronger effect = lower value 1 | S. cerevisiae deletion strains, locus YLL041C, strain sdh2, stronger effect = lower value 0.992 | S. cerevisiae deletion strains, locus YLR027C, strain aat2, stronger effect = lower value 0.996 | S. cerevisiae deletion strains, locus YLR039C, strain RIC1, stronger effect = lower value 0.834 | S. cerevisiae deletion strains, locus YLR058C, strain SHM2, stronger effect = lower value 1.01 | S. cerevisiae deletion strains, locus YLR102C, strain apc9, stronger effect = lower value 1.01 | S. cerevisiae deletion strains, locus YLR113W, strain HOG1, stronger effect = lower value 0.968 | S. cerevisiae deletion strains, locus YLR221C, strain rsa3, stronger effect = lower value 0.976 | S. cerevisiae deletion strains, locus YLR258W, strain gsy2, stronger effect = lower value 0.987 | S. cerevisiae deletion strains, locus YLR262C, strain YPT6 (second series), stronger effect = lower value 0.979 | S. cerevisiae deletion strains, locus YLR262C, strain YPT6, stronger effect = lower value 1.01 | S. cerevisiae deletion strains, locus YLR268W, strain sec22, stronger effect = lower value 1.04 | S. cerevisiae deletion strains, locus YLR320W, strain mms22, stronger effect = lower value 0.985 | S. cerevisiae deletion strains, locus YLR330W, strain CHS5, stronger effect = lower value 1.01 | S. cerevisiae deletion strains, locus YLR342W, strain FKS1 (second series), stronger effect = lower value 1.02 | S. cerevisiae deletion strains, locus YLR342W, strain FKS1, stronger effect = lower value 0.998 | S. cerevisiae deletion strains, locus YLR357W, strain rsc2, stronger effect = lower value 0.977 | S. cerevisiae deletion strains, locus YLR370C, strain arc18, stronger effect = lower value 0.991 | S. cerevisiae deletion strains, locus YLR371W, strain rom2, stronger effect = lower value 1.02 | S. cerevisiae deletion strains, locus YLR384C, strain iki3, stronger effect = lower value 0.998 | S. cerevisiae deletion strains, locus YLR418C, strain cdc73, stronger effect = lower value 1.02 | S. cerevisiae deletion strains, locus YML016C, strain PPZ1, stronger effect = lower value 1.04 | S. cerevisiae deletion strains, locus YML032C, strain rad52, stronger effect = lower value 1.03 | S. cerevisiae deletion strains, locus YML120C, strain ndi1, stronger effect = lower value 0.972 | S. cerevisiae deletion strains, locus YML124C, strain tub3, stronger effect = lower value 1.01 | S. cerevisiae deletion strains, locus YMR058W, strain fet3, stronger effect = lower value 0.981 | S. cerevisiae deletion strains, locus YMR078C, strain ctf18, stronger effect = lower value 1.01 | S. cerevisiae deletion strains, locus YMR125W, strain sto1, stronger effect = lower value 0.977 | S. cerevisiae deletion strains, locus YMR129W, stronger effect = lower value 0.989 | S. cerevisiae deletion strains, locus YMR205C, strain PFK2, stronger effect = lower value 1 | S. cerevisiae deletion strains, locus YMR223W, strain ubp8, stronger effect = lower value 1.01 | S. cerevisiae deletion strains, locus YMR231W, strain pep5, stronger effect = lower value 0.981 | S. cerevisiae deletion strains, locus YMR263W, strain SAP30, stronger effect = lower value 1.01 | S. cerevisiae deletion strains, locus YMR307W, strain GAS1, stronger effect = lower value 0.878 | S. cerevisiae deletion strains, locus YNL067W, strain RPL9B, stronger effect = lower value 1.01 | S. cerevisiae deletion strains, locus YNL071W, strain lat1, stronger effect = lower value 0.977 | S. cerevisiae deletion strains, locus YNL183C, strain NPR1, stronger effect = lower value 0.95 | S. cerevisiae deletion strains, locus YNL209W, strain ssb2, stronger effect = lower value 0.971 | S. cerevisiae deletion strains, locus YNL233W, strain BNI4, stronger effect = lower value 1.01 | S. cerevisiae deletion strains, locus YNL248C, strain rpa49, stronger effect = lower value 1 | S. cerevisiae deletion strains, locus YNL250W, strain rad50, stronger effect = lower value 1 | S. cerevisiae deletion strains, locus YNL271C, strain bni1, stronger effect = lower value 1.01 | S. cerevisiae deletion strains, locus YNL298W, strain CLA4, stronger effect = lower value 1.02 | S. cerevisiae deletion strains, locus YNL307C, strain MCK1, stronger effect = lower value 1.03 | S. cerevisiae deletion strains, locus YNL322C, strain KRE1 (second series), stronger effect = lower value 0.964 | S. cerevisiae deletion strains, locus YNR049C, strain mso1, stronger effect = lower value 0.981 | S. cerevisiae deletion strains, locus YNR052C, strain pop2, stronger effect = lower value 1.01 | S. cerevisiae deletion strains, locus YOL006C, strain TOP1, stronger effect = lower value 1 | S. cerevisiae deletion strains, locus YOL012C, strain htz1 1.35 | S. cerevisiae deletion strains, locus YOL147C, strain pex11, stronger effect = lower value 1.02 | S. cerevisiae deletion strains, locus YOR001W, strain rrp6, stronger effect = lower value 0.954 | S. cerevisiae deletion strains, locus YOR061W, strain CKA2, stronger effect = lower value 1 | S. cerevisiae deletion strains, locus YOR069W, strain VPS5, stronger effect = lower value 1.01 | S. cerevisiae deletion strains, locus YOR070C, strain gyp1, stronger effect = lower value 0.996 | S. cerevisiae deletion strains, locus YOR080W, strain dia2, stronger effect = lower value 0.981 | S. cerevisiae deletion strains, locus YOR083W, strain WHI5, stronger effect = lower value 0.966 | S. cerevisiae deletion strains, locus YOR106W, strain vam3, stronger effect = lower value 0.999 | S. cerevisiae deletion strains, locus YOR136W, strain idh2, stronger effect = lower value 1.01 | S. cerevisiae deletion strains, locus YOR144C, strain elg1, stronger effect = lower value 1.01 | S. cerevisiae deletion strains, locus YOR184W, strain ser1, stronger effect = lower value 1.03 | S. cerevisiae deletion strains, locus YOR231W, strain MKK1, stronger effect = lower value 0.996 | S. cerevisiae deletion strains, locus YOR265W, strain rbl2, stronger effect = lower value 0.997 | S. cerevisiae deletion strains, locus YOR270C, strain vph1, stronger effect = lower value 0.96 | S. cerevisiae deletion strains, locus YOR290C, strain snf2, stronger effect = lower value 0.993 | S. cerevisiae deletion strains, locus YOR316C, strain cot1, stronger effect = lower value 1 | S. cerevisiae deletion strains, locus YPL051W, strain arl3, stronger effect = lower value 1.01 | S. cerevisiae deletion strains, locus YPL078C, strain atp4, stronger effect = lower value 1.04 | S. cerevisiae deletion strains, locus YPL106C, strain sse1, stronger effect = lower value 0.976 | S. cerevisiae deletion strains, locus YPL240C, strain hsp82, stronger effect = lower value 0.983 | S. cerevisiae deletion strains, locus YPL256C, strain CLN2, stronger effect = lower value 0.984 | S. cerevisiae deletion strains, locus YPR119W, strain clb2, stronger effect = lower value 1.02 | S. cerevisiae deletion strains, locus YPR141C, strain kar3, stronger effect = lower value 1.02 | S. cerevisiae deletion strains, locus YPR163C, strain tif3, stronger effect = lower value 1.02 | S. cerevisiae deletion strains, locus YPR167C, strain met16, stronger effect = lower value 1.01 | S. cerevisiae deletion strains, strain wtn01, stronger effect = lower value 1.01 | S. cerevisiae strains, strain wild type, stronger effect = lower value 1.01
